Bioassay records from PubChem BioAssay.
This is a sample that favours compounds with a hit; in the whole collection about 32% have one here.
CYP2C9 activ – CYP2C9 (human) activation | recombinant CYP2C9, luciferin-H conversion, luminescence; hits give high values; factor 1 = untreated enzyme, 0 = blocked | activation factor at 5 µM | hit rate 1.4% among 96,000;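 active = activation factor of 2 or more for CYP2C9 at a 5 µM dose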;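 note: 0 = sulfaphenazole-blocked wells and 1 = vehicle-only wells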
Target sequence (P11712 whole entry, looked up): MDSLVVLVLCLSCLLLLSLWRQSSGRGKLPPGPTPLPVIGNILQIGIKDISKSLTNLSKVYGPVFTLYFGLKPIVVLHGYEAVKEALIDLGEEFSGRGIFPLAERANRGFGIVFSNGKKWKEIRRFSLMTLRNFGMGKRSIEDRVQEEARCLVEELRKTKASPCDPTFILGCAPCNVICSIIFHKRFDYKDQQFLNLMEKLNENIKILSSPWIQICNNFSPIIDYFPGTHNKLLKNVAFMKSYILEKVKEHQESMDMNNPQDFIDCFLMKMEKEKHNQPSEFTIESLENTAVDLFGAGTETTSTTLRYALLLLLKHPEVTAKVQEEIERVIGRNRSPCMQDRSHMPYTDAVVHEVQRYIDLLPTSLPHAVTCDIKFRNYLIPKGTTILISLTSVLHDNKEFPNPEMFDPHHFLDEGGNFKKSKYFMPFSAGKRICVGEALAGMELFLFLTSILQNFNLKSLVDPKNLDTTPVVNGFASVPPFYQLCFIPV
PostGolgi ctrl – inhibits growth of the yeast control strain. AID 738. inhibition, % at 10 µM. efflux-deficient yeast background strain, growth absorbance A615, 16 h. hit rate 5% among 98,000
CYP2C19 act – increases human CYP2C19 enzyme activity; P33261; activation factor at 5 µM; 96,000 tested, under 10 active; recombinant CYP2C19, luciferin-H EGE luminescence; hits give high values; 0 = fully inhibited enzyme, 1 = untreated enzyme;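 active = activation factor of at least 2 at 5 µM in the primary screen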;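 note: 0 = wells with 2.5 mM tranylcypromine and 1 = vehicle-only wells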
PostGolgi yeast – growth inhibition of a yeast mutant, post-Golgi transport screen | post-Golgi transport phenotypic cell assay | inhibition, % at 10 µM | hit rate 0.9% among 98,000;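 note: yeast cells grown in 1536-well plates; yeast grown about 18 h at 30C before absorbance read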
CYP2C19 inh – human CYP2C19 inhibition; P33261; CYP2C19 Supersomes, luciferin-H EGE luminescence, 30 min; inhibition, % at 5 µM; hit rate 21% among 96,000; AID 778;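 active = CYP2C19 inhibition above a set limit at 5 µM in the primary screen, cut at about 50% in these data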;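 note: plate controls were negative control wells for no effect and 2.5 mM tranylcypromine positive control for full effect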
CYP2C9 inhib – human CYP2C9 inhibition | inhibition, % at 5 µM | P11712 | CYP2C9 Supersomes, luciferin-H conversion, luminescence | hit rate 20% among 96,000;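 active = blocking of liver enzyme CYP2C9 beyond about 50% at 5 µM, limit read from the data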
* marks the source's active call; other numbers are inactive results; . = not tested or not shown. Cut-off read from the data, not from the text of the source, unless noted: active = inhibition above about 30%; inactive = the rest.

SMILES	CYP2C9 activ	PostGolgi ctrl	CYP2C19 act	PostGolgi yeast	CYP2C19 inh	CYP2C9 inhib
COc1cccc(N2C(=O)Nc3ccccc3C2(O)C(=O)NCc2ccc3c(c2)OCO3)c1 (stereo not drawn)	0.9	5.8	0.4	-1.7	61.0*	9.1
COc1ccc(-n2c(COc3ccc4ccccc4c3)nnc2SCC(=O)NCc2ccco2)cc1	0.5	23.8	0.5	-5.3	46.5	51.5*
Clc1cccc(Oc2ncc(CN3CCOCC3)s2)c1	0.8	10.5	0.2	3.2	82.2*	16.0
CCCn1nnc(NC(=O)c2cc(Br)ccc2OC)n1	3.6*	12.1	0.3	-1.8	74.3*	-260.5
O=C(CC(NS(=O)(=O)c1ccc(Cl)cc1)c1ccco1)N1CCc2ccccc21 (stereo not drawn)	1	19.2	0.9	2.6	12.3	-1.8
N#CCc1c(C#N)c(N)nc(N2CCN(Cc3ccc4c(c3)OCO4)CC2)c1C#N	0.5	-3.5	1	-3.8	-0.4	54.1*
COc1ccc(-n2cnnc2SCc2cnc(-c3ccccc3)s2)cc1	0.8	10.8	0.3	-4.8	66.0*	24.7
COc1ccc(OC)c2sc(NC(=O)C3CC3)nc12	0.4	2.3	0.7	5.6	30.7	57.1*
Cc1noc(C)c1C(=O)OCC(=O)NCCc1ccc(Cl)cc1	0.7	11.8	0.7	1.3	33.4	28.4
Cc1onc(-c2c(Cl)cccc2Cl)c1C(=O)NCCc1ccc(S(N)(=O)=O)cc1	0.3	-9.2	0.7	-2.1	33.0	72.7*
CCCNC(=O)Cn1c(=O)oc2ccccc21	1.1	14.2	0.3	38.6*	74.3*	-6.0
O=c1[nH]nc(Cc2ccc(-c3ccc(Cl)cc3)o2)c2ccccc12	0.9	7.8	0.9	16.8	5.2	10.6
COc1ccccc1N1CCN(C(=O)C(F)F)CC1	1	0.8	0.9	0.0	6.6	-3.5
COc1ccc(NC(=O)CSc2nnc(CNC(=O)COc3ccc(Cl)cc3)o2)c(OC)c1	0.9	5.6	0.6	-2.3	36.8	10.7
O=[N+]([O-])c1ccc(Oc2c(F)c(F)nc(N3CCCC3)c2F)cc1	1	13.9	0.6	12.5	40.2	4.8
CCN(CC)C(=O)/C(=C\c1ccc2c(c1)OCO2)NC(=O)c1ccc(Br)cc1	0.6	9.8	0.8	-1.2	19.6	39.7
CN(C)c1ccc(NC(=O)Cn2c(=O)n(Cc3ccccc3)c(=O)c3ccccc32)cc1	1	-5.0	1.1	11.5	-8.3	3.4
CCSc1ncc(/C=N/Nc2ccc(Cl)cc2)n1C	0.8	22.9	0.7	31.6*	29.4	23.4
C=C(C)CSC1=C(C#N)C(c2ccccc2Cl)CC(=O)N1 (stereo not drawn)	0.3	19.5	0.4	9.3	58.2*	70.2*
O=C(NCc1cccc(F)c1)c1noc2c1CCCC2	0.9	-1.7	1	-7.1	-1.9	7.9
CCc1ccc(OCC(=O)NCc2ccco2)c(Br)c1	0.3	10.5	0.1	-7.8	87.0*	72.1*
CCN(c1ccccc1)S(=O)(=O)c1cc(C(=O)O)ccc1C	1	-0.7	1	4.1	3.6	0.8
CCC(C)(C)NC(=O)CN(C(=O)CNS(=O)(=O)c1ccc(C)cc1)c1ccc2c(c1)OCCO2	0.5	-1.0	0.7	-8.1	28.9	53.7*
c1ccc(Cc2nc3ccccc3o2)cc1	1	2.9	0.7	8.6	34.0	4.1
COC(=O)CSc1ccc2c(N)c(C(=O)OC)sc2c1	0.7	2.8	0.6	-0.3	39.1	33.3
SMILES	CYP2C9 activ	PostGolgi ctrl	CYP2C19 act	PostGolgi yeast	CYP2C19 inh	CYP2C9 inhib
COc1ccc(C(=O)COC(=O)CCN=C2NS(=O)(=O)c3ccccc32)cc1OC	0.7	9.9	0.3	0.2	74.0*	27.3
Cc1cc(C)nc(NS(=O)(=O)c2ccc(N3C(=O)C4CC=C(Cl)CC4C3=O)cc2)n1 (stereo not drawn)	1	-7.7	1	-9.1	2.7	1.9
O=C(C1CCN(S(=O)(=O)c2cccc3cccnc23)CC1)N1CCN(c2ccc(Cl)cc2)CC1	2.3*	16.5	0.1	-0.6	85.2*	-132.5
O=C(Nc1ccc(OC(F)(F)F)cc1)C1CCCN(S(=O)(=O)c2cccnc2)C1 (stereo not drawn)	0.8	0.3	0	-4.3	99.2*	20.3
Cc1cc(C)n(-c2ccc(Cl)c(C(=O)Nc3ccc(-c4nnc5n4CCCCC5)cc3)n2)n1	0.9	-7.2	0.8	-5.9	17.9	14.6
COc1ccc(-n2c(Cc3cccs3)nnc2SCC(=O)Nc2ccc3c(c2)OCCO3)cc1	0.4	5.5	0.4	-6.8	55.5*	60.7*
COc1cccc(-c2cc(C(=O)N3CCCc4ccccc43)no2)c1	1.8	35.2*	0.5	0.9	46.2	-83.4
COc1ccc(C2CC(=O)C(C=NCCN3CCN(C(C)=O)CC3)=C(O)C2)cc1OC (stereo not drawn)	1.1	.	1	.	-4.0	-6.5
COc1ccc(OCC(=O)OCC(=O)NCc2ccco2)cc1	1	4.6	1	3.4	0.0	4.7
COC(=O)c1c(NC(=O)C2CC(=O)NN2Cc2ccccc2)sc(C)c1C (stereo not drawn)	0.2	1.5	0.1	-0.8	85.5*	82.3*
CCOC(=O)CSc1nnc(Cn2nnc(-c3ccccc3)n2)n1CC	1	17.8	1	1.4	-0.8	-2.0
CCSc1ncc(/C=N/Nc2ccccc2)n1C	0.5	18.1	0.6	6.0	43.5	51.9*
O=C1CC(c2ccsc2)c2cc3c(cc2N1)OCCO3 (stereo not drawn)	0.6	15.4	0.8	-3.5	20.6	41.7
CCN(CCNC(=O)Cn1c(=O)sc2ccccc21)c1ccccc1	0.9	7.3	0.3	-5.7	68.1*	5.9
C=C(C)c1nc2cc(OC)c(OC)cc2c(=O)o1	0.8	2.3	0.9	-0.2	9.1	23.9
O=C(CCn1cccc1)NCc1ccccc1	1.1	2.2	0.9	-3.3	8.8	-7.1
COc1cc(S(=O)(=O)NCC2OCCc3ccccc32)ccc1-n1cnnn1 (stereo not drawn)	0.5	-5.6	0.1	4.4	90.6*	52.7*
O=C(CCCCn1c(=S)[nH]c2ccsc2c1=O)NCc1ccco1	0.3	2.2	0.7	3.1	32.6	66.9*
CCN(CC)c1ccc(-c2nc3cnccn3c2NC2CCCC2)cc1	0	35.0*	0.1	-8.4	94.3*	98.1*
CN(C)c1ccc(N=c2sc3ccccc3n2C)cc1	0.2	11.3	0	10.8	97.5*	76.8*
CCn1c(=O)c2c(O)cc(=O)oc2c2ccccc21	1.1	1.8	0.9	31.5*	9.9	-6.5
CCOC(=O)N1CCC(NS(=O)(=O)c2cc(Br)cnc2N)CC1	0.2	3.8	0.6	0.0	36.0	78.7*
Cn1c(-c2c(N)n(C3CCCC3)c3nc4ccccc4nc23)nc2ccccc21	0.9	100.2*	0.9	24.2	6.5	14.0
